Test results as given in the supplement of paper PMC6555819.

Legend:
Assay in all cases: PBM binding z-score (relative to random genomic background probes); higher = stronger binding; sequences stand for … in GC…GCGATTGACAGCGTAGAATGAAGG
[1] = test system: PPARg:RXRa DBDmut IVT, anti-RXR (DBD mutation: RXRa K156A/R161A, NR concentration 270 nM, RXRa partner concentration 90 nM)
Outline: (§1)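 Binding buffer was PBS pH 7.4 with 2% milk, 0.02% Triton X-100, 1 mM DTT, 0.2 mg/mL BSA and 0.4 mg/ml salmon testes DNA. In it, ligand-free nuclear receptor dimers were incubated 1 h on custom Agilent 4×180K protein-binding microarrays carrying double-stranded probes. Antibodies against each partner (one per run) detected binding, and z-scores were calculated against random background probes after regression normalization of scanned fluorescence.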

[2] = test system: PPARg:RXRa IVT, anti-PPARg (NR concentration 270 nM, RXRa partner concentration 90 nM)
Outline: as §1

[3] = test system: PPARg DBDmut:RXRa IVT, anti-PPARg (DBD mutation: PPARg1 K132A/R137A, NR concentration 270 nM, RXRa partner concentration 90 nM)
Outline: as §1

[4] = test system: PPARg DBDmut IVT, anti-PPARg (DBD mutation: PPARg1 K132A/R137A, NR concentration 270 nM)
Outline: as §1

[5] = test system: PPARg homodimer (NR concentration 180 nM)
Outline: as §1

[6] = test system: PXR:RXRa (NR concentration 270 nM, RXRa partner concentration 90 nM)
Outline: as §1

[7] = test system: PXR homodimer (NR concentration 270 nM)
Outline: as §1

[8] = test system: RARa:RXR (NR concentration 270 nM, RXRa partner concentration 90 nM)
Outline: as §1

[9] = test system: RARa homodimer (NR concentration 270 nM)
Outline: as §1

[10] = test system: RARb:RXRa (NR concentration 270 nM, RXRa partner concentration 90 nM)
Outline: as §1

[11] = test system: RARb homodimer (NR concentration 270 nM)
Outline: as §1

[12] = test system: RARg:RXRa (NR concentration 270 nM, RXRa partner concentration 90 nM)
Outline: as §1

[13] = test system: RARg homodimer (NR concentration 270 nM)
Outline: as §1

[14] = test system: RXRa DBDmut IVT, anti-RXR (DBD mutation: RXRa K156A/R161A, NR concentration 90 nM)
Outline: as §1

[15] = test system: RXRa homodimer (NR concentration 180 nM)
Outline: as §1

[16] = test system: THRa:RXRa (NR concentration 90 nM, RXRa partner concentration 90 nM)
Outline: as §1

[17] = test system: THRa homodimer (NR concentration 90 nM)
Outline: as §1

[18] = test system: VDR homodimer (NR concentration 270 nM)
Outline: as §1

| Sequence | PBM binding z-score [1] | PBM binding z-score [2] | PBM binding z-score [3] | PBM binding z-score [4] | PBM binding z-score [5] | PBM binding z-score [6] | PBM binding z-score [7] | PBM binding z-score [8] | PBM binding z-score [9] | PBM binding z-score [10] | PBM binding z-score [11] | PBM binding z-score [12] | PBM binding z-score [13] | PBM binding z-score [14] | PBM binding z-score [15] | PBM binding z-score [16] | PBM binding z-score [17] | PBM binding z-score [18] |
| --- | --- | --- | --- | --- | --- | --- | --- | --- | --- | --- | --- | --- | --- | --- | --- | --- | --- | --- |
| CCTATTAGTTGACCATCAGGGCAACCGAAGCTCG | 0.536 | 0.814 | 0.556 | 0.943 | 1.44 | 0.0854 | 0.589 | 0.0403 | 1.51 | 1.07 | 1.35 | 0.553 | 0.807 | 0.518 | 0.205 | 1.19 | 0.957 | 0.592 |
| ATATGTAGCTTAGCTGGGGTCATTCAGACTAGGC | 0.33 | 0.991 | 0.947 | 0.695 | 1.04 | 5.29 | 1.48 | 4.92 | 0.298 | 2.4 | 3.13 | 3.19 | 2.02 | 1.54 | 5.09 | 3.92 | 2.85 | 3.19 |
| CGTCCACGGTCAGCAGGTCAGTGAAAGCGACGTG | 0.719 | 0.748 | -0.923 | -1.32 | 0.382 | 0.0662 | -0.459 | 0.943 | -0.66 | 3.25 | 3.48 | 2.99 | 3.3 | 0.0347 | 0.719 | 1.22 | -0.0318 | -0.234 |
| CGAACTAGGTCAGAACAGGAGAGTGAAGGATGAT | 7.25 | 7.15 | 1.13 | 1.4 | 0.511 | 0.126 | -0.235 | 0.576 | 0.206 | 2.94 | 1.69 | 2.51 | 3.2 | 0.692 | 1.23 | 1.72 | 0.0817 | 0.129 |
| ATCTCTAGGTAACAAGCTCAGTGAAAGAGAGGAC | 2.93 | 2.48 | 0.643 | 1.26 | 0.56 | -0.0529 | 0.34 | 0.0879 | 0.837 | 0.417 | 0.444 | 0.352 | 0.494 | -0.305 | 0.272 | 1 | 0.56 | -0.048 |
| ATCCAAAGGTCGAAGGTGAGTATACCCACCCGAA | 0.6 | 2.51 | 0.413 | 0.999 | 2.58 | 3.26 | 0.0246 | 4.54 | 0.353 | 3.97 | 2.66 | 4.58 | 4.35 | 0.893 | 5.48 | 2.32 | -0.204 | 0.849 |
| TCTAGTTGGTCACGGTGGTCACACACGACGGGTA | 2.21 | 3.35 | 1.54 | 0.923 | 0.94 | 0.537 | -0.191 | 0.741 | -0.155 | 1.93 | 1.58 | 1.53 | 1.77 | 0.312 | 0.842 | 0.234 | 0.0512 | -0.372 |
| AGAATGAGGTTACCAAAGCTCAGGGAAACGCTTG | 3.42 | 3.11 | 0.652 | 0.289 | 0.125 | 0.966 | -0.338 | 1.77 | -0.239 | 2.15 | 0.544 | 1.91 | 1.54 | 1.04 | 2.62 | 2.83 | 0.864 | -0.0119 |
| CAAACTAGGTCAAGGTCAAAGACGGTTTGTGCCA | 8.62 | 8.85 | 4.67 | 5.73 | 5.24 | 4.88 | 2.2 | 5 | 2.69 | 5.16 | 5.1 | 5.82 | 6.9 | 3.16 | 5.06 | 4.34 | 3.55 | 4.1 |
| CCTGCGAGGTCAATGGTCAGCTAAAGCAGCTCGC | 3.45 | 3.93 | 1.18 | -0.453 | 2.42 | 4.55 | 0.99 | 4.6 | 0.55 | 5.07 | 4.2 | 6.01 | 5.99 | 4.37 | 5.95 | 3.8 | 2.37 | 3.63 |
| CGAACTAGGTCATCCAGGACAGAGAATACATTGA | 8.15 | 8.34 | 2.22 | 1.68 | 1.64 | 1.97 | 1.05 | 2.45 | 0.545 | 3.79 | 2.81 | 4.02 | 4.59 | 2.33 | 3.1 | 3.49 | 1.8 | 1.64 |
| CAAACTAGGTCACCGGAAGGTCAAATTCCGCATG | 8.5 | 8.8 | 3.05 | 2.87 | 7.39 | 6.11 | 2.46 | 7.62 | 3.35 | 5.12 | 5.55 | 8.17 | 7.31 | 2.13 | 6.55 | 4.58 | 3.11 | 2.93 |
| TCTCGGAGGACACGAAGGTCAGAGATTTCCAGAG | 1.66 | 1.24 | -0.127 | -0.972 | 1.21 | 1.86 | 1.02 | 2.11 | -0.144 | 3.4 | 3.84 | 3.05 | 4.12 | 0.78 | 1.99 | 2.92 | 1.1 | 1.7 |
| GCGACTGGGGCATCAGCAGGTTACTATAACTTAA | 4.13 | 3.05 | -0.371 | -0.562 | -0.0326 | -0.0216 | -0.178 | 0.369 | -0.337 | 0.825 | 0.782 | 0.807 | 0.379 | 0.136 | 0.331 | 0.816 | 0.104 | 0.0737 |
| TAGCCTTGGTCATGCGGGCCAGTATAGTGTCGGC | -0.432 | 0.0959 | -0.481 | -0.0984 | -1.18 | -0.758 | -1.18 | -0.757 | -1.23 | 0.534 | -0.234 | -0.0381 | 0.129 | -1.52 | -0.29 | -0.715 | -0.902 | -0.904 |
